Only some compounds are listed: those with a hit (about 6.1% of all), similar ones and a draw of the others.
DRD3 agonist = D3 dopamine receptor (human) agonism; P35462; D3R DiscoveRx beta-arrestin cells, luminescence, 90 min; max activation, %; 0.58% of 410,000 active; AID 652048; in the data active means max activation above about 30%
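Agonist mode: compounds and dopamine controls were applied to plated cells for 90 min at 37 degrees C after an overnight attachment at 1500 cells/well. Luminescent read-out followed 30 - 60 minutes at room temperature with DiscoveRx detection reagent.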
DRD3 antagonist = blocks the human D3 dopamine receptor. 2.5% of 360,000 active. max response, negative = inhibition, %. P35462. D3R cells, DiscoveRx beta-arrestin luminescence, antagonist mode; hits give low values; in the data active means max response below about -50%
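Cells plated overnight at 1500 cells/well, then exposed to library compounds with dopamine controls for 90 minutes at 37 degrees C. DiscoveRx reagent added for 30–60 minutes at room temperature; luminescence read, quantitative HTS format.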
D1 antagonist = human D1 dopamine receptor antagonism; P21728; HEK293 TREx D1 cells, calcium flux, dopamine EC80; hits give low values; activity change, negative = inhibition, % at 10 µM; 3.2% of 360,000 active; in the data active means activity change below about -30%
Target sequence (P21728 whole entry, looked up): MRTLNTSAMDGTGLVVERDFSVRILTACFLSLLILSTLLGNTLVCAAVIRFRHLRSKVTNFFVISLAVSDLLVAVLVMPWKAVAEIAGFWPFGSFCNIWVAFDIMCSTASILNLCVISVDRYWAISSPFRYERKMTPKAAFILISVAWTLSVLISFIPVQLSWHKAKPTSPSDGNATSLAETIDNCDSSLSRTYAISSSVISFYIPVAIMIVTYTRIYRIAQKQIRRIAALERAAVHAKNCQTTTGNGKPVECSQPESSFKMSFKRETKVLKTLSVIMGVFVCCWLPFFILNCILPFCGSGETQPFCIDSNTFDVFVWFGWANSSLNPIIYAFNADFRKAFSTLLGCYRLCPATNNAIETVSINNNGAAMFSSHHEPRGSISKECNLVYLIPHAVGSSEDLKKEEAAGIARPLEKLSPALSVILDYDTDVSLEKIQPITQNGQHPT
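Tetracycline-induced HEK293 Trex D1 cells, force-coupled to calcium, dye-loaded; compounds added and read 180 s, then EC80 dopamine added and calcium flux tracked kinetically another 180 s.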
D1 ag = agonists of human D1 dopamine receptor; activation, % at 2 µM; P21728; HEK293 T-REx D1 cells, calcium flux, agonist mode; 1% of 360,000 active; AID 504660; in the data active means activation above about 30%
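Inducible HEK293 T-REx D1 cells, force-coupled to calcium signalling, were plated at 4000 cells/well with tetracycline and held overnight at 30 C. After no-wash calcium dye loading, compound-evoked calcium rise over 180 s flagged agonists.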
D1 PAM = enhances dopamine response at the human D1 receptor | 0.036% of 360,000 active | potentiation, % at 10 µM | P21728 | HEK293 TREx D1 cells, calcium flux, dopamine EC20 potentiation; in the data active means potentiation above about 30%
Hits are given with their value.

Results for COc1ccc(NC(=O)c2cc3c(=O)n(Cc4cccnc4)ccc3nc2C)cc1Cl ?
DRD3 agonist: inactive; D1 antagonist: inactive; D1 ag: inactive; D1 PAM: inactive

How did CCOc1ccc(-c2cc3c(=O)n(CC(=O)Nc4cc(F)ccc4C)ccn3n2)cc1 do in these assays?
DRD3 agonist: inactive; D1 antagonist: inactive; D1 ag: inactive; D1 PAM: inactive

Results for CC(NCc1ccc(S(N)(=O)=O)cc1)C(=O)Nc1cc([N+](=O)[O-])ccc1Cl (stereo unspecified) ?
DRD3 agonist: inactive; DRD3 antagonist: inactive; D1 antagonist: inactive; D1 ag: inactive; D1 PAM: inactive

How did COc1ccc(CN2COc3ccc4c(-c5ccc(OC)cc5)cc(=O)oc4c3C2)cc1 do in these assays?
DRD3 agonist: inactive; D1 antagonist: inactive; D1 ag: inactive; D1 PAM: inactive

Results for CC(C)(C)n1cnc2cc(NS(=O)(=O)c3ccccc3)ccc21 ?
DRD3 agonist: inactive; DRD3 antagonist: inactive; D1 antagonist: inactive; D1 ag: inactive; D1 PAM: inactive

How did CCC(C)NC(=O)c1ccc(CS(=O)(=O)c2ccc(OC)cc2)o1 (stereo unspecified) do in these assays?
DRD3 agonist: inactive; DRD3 antagonist: inactive; D1 antagonist: -38; D1 ag: inactive; D1 PAM: inactive

Results for CCN(CC)C(=O)c1cc(-c2ccc(Cl)cc2)on1 ?
DRD3 agonist: inactive; D1 antagonist: inactive; D1 ag: inactive; D1 PAM: inactive

How did COc1ccccc1CNC(=O)Cn1ncc2c(C)n(Cc3ccccc3Cl)c(C)c2c1=O do in these assays?
DRD3 agonist: inactive; D1 antagonist: inactive; D1 ag: inactive; D1 PAM: inactive

Results for CC(C)c1ccc(Nc2nc3c(S(=O)(=O)c4ccc(Br)cc4)nnn3c3ccsc23)cc1 ?
DRD3 agonist: inactive; D1 antagonist: inactive; D1 ag: inactive; D1 PAM: inactive

What do the screens show for `O=C(NCC(c1ccco1)N1CCN(c2ccccc2F)CC1)C(=O)NC1CCCCC1` (stereo unspecified)?
DRD3 agonist: 54; DRD3 antagonist: inactive; D1 antagonist: inactive; D1 ag: inactive; D1 PAM: inactive

What do the screens show for `C/C(=N\N=C(N)N)c1cccc(Cl)c1`?
DRD3 agonist: inactive; DRD3 antagonist: inactive; D1 antagonist: -47; D1 ag: inactive; D1 PAM: inactive

How did COCCC(=O)N1CCCC(C(=O)c2ccccc2SC)C1 (stereo unspecified) do in these assays?
DRD3 agonist: inactive; DRD3 antagonist: -59

Results for COC(=O)c1[nH]c2ccccc2c1NC(=O)CN1CCN(C(=O)c2ccco2)CC1 ?
DRD3 agonist: 31; DRD3 antagonist: -52; D1 antagonist: inactive; D1 ag: inactive; D1 PAM: inactive

How did COc1ccc(CCNc2ccc(N3C(=O)CC(C)C3=O)cc2[N+](=O)[O-])cc1OC (stereo unspecified) do in these assays?
DRD3 agonist: inactive; DRD3 antagonist: inactive; D1 antagonist: -34; D1 ag: inactive; D1 PAM: inactive

How did COc1ccc(S(=O)(=O)NCc2cccs2)cc1 do in these assays?
DRD3 agonist: inactive; DRD3 antagonist: inactive; D1 antagonist: -32; D1 ag: inactive; D1 PAM: inactive

Results for COC(=O)c1ccc(C(=O)Nc2ccc(C(C)C)cc2N)cc1 ?
DRD3 agonist: inactive; DRD3 antagonist: inactive; D1 antagonist: -40; D1 ag: inactive; D1 PAM: inactive

How did Cc1cc(C)cc(C(=O)N(Cc2nc(-c3ccc(Cl)cc3)no2)C(C)C)c1 do in these assays?
DRD3 agonist: inactive; D1 antagonist: inactive; D1 ag: inactive; D1 PAM: inactive

What do the screens show for `FC(F)(F)c1ccc(NC(=S)NCc2ccccc2)cc1`?
DRD3 agonist: inactive; DRD3 antagonist: inactive; D1 antagonist: -37; D1 ag: inactive; D1 PAM: inactive

How did Cc1cc(NC(=O)Nc2ccc(Cl)c(Cl)c2)n(-c2ccccc2)n1 do in these assays?
DRD3 agonist: inactive; DRD3 antagonist: inconclusive; D1 antagonist: -44.3; D1 ag: inactive; D1 PAM: inactive

How did Cc1ccc(NC(=O)Nc2nnc(SCC(=O)N(C(C)C)C(C)C)s2)cc1 do in these assays?
DRD3 agonist: inactive; D1 ag: inactive; D1 PAM: inactive

Results for COc1ccc(C)cc1NC(=O)NC1CCN(Cc2ccccc2)CC1 ?
DRD3 agonist: inactive; DRD3 antagonist: -83; D1 antagonist: inactive; D1 ag: inactive; D1 PAM: inactive
